Screening data as filed in PubChem.
Mdm2 MdmX PPI – inhibitors of human Mdm2/MdmX interaction; SaOS-2 split-luciferase Mdm2/MdmX complementation, luminescence; O15151+Q00987; actives 3% (n = 330,000); AID 485346; inhibition, % at 8 µM;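 active = inhibition of at least 50% at 8 µM in the primary screen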
Target sequence (O15151 whole entry, looked up): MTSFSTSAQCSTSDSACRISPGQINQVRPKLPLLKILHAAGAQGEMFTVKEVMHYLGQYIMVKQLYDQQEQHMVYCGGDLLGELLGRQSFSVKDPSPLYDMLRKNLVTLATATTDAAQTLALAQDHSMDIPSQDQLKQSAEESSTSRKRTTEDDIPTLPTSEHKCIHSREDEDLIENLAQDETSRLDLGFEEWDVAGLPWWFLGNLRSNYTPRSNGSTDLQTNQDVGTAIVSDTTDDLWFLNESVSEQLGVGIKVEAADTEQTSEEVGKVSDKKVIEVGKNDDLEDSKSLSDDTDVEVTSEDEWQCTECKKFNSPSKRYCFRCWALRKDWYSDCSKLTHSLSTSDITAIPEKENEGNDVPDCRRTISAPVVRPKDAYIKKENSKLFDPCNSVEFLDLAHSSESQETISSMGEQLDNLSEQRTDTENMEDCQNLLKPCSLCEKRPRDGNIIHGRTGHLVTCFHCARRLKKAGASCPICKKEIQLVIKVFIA
Target sequence (Q00987 whole entry, looked up): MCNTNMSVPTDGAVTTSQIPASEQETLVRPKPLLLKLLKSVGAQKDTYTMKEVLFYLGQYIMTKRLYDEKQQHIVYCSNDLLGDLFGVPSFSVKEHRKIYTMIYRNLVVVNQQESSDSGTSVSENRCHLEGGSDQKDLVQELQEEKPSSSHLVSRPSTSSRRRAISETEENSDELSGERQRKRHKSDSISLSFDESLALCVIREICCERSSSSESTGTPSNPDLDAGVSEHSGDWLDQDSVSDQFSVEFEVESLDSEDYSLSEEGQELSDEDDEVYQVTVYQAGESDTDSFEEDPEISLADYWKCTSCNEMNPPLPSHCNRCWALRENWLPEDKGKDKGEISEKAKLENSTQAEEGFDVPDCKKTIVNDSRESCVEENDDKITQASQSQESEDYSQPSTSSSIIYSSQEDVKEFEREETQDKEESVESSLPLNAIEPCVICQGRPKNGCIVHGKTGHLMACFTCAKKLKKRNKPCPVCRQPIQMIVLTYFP
Jurkat NFkB inh – lowers PMA/ionomycin-induced NF-kB signal in Jurkat cells. inhibition, % at 4 µM. actives 0.53% (n = 330,000). PMA/ionomycin-induced NF-kB luciferase reporter, luminescence; in the data active = inhibition above about 50%
697 NFkB inh – inhibitors of the PMA/ionomycin-induced NF-kB reporter in 697 B cells | 697 B-cell NF-kB luciferase reporter, 16 h | actives 0.33% (n = 330,000) | inhibition, % at 4 µM | AID 435022; in the data active = inhibition above about 35%
Gli-Sufu antag – Gli-Sufu pathway antagonism; Sufu-KO-LIGHT fibroblasts, Gli luciferase reporter luminescence; AID 588413; inhibition, % at 5 µM; actives 0.74% (n = 340,000);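 active = inhibition above about 55%, limit read from the data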;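 note: 0% = DMSO-treated cells and 100% = wells with medium but no cells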
Beta apoptosis – beta cell apoptosis inhibition | INS-1E cytokine-induced death, ATP luminescence, 48 h; percent of positive-control rescue, neutral wells zero | protection from apoptosis, % (no concentration beside the values) | actives 0.8% (n = 300,000);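 active = Every replicate reaches about 75%, or at least half do and their mean reaches it too, limit read from the data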;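 note: 0% = cytokine-treated negative control wells and 100% = positive control rescue; higher means more ATP so stronger rescue from cytokine killing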
Jurkat NFkB conf – inhibitors of the PMA/ionomycin-induced NF-kB reporter in Jurkat cells, retest; shares compounds with Jurkat NFkB inh; Jurkat NF-kB luciferase, 16 h; inhibition, % at 4 µM; actives 27% (n = 2,700);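 active = inhibition reaching about 45% at 4 µM in either replicate, limit read from the data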;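 note: plate controls were PMA/ionomycin stimulated DMSO wells for no effect and unstimulated DMSO wells for full effect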
697 NFkB conf – inhibitors of the PMA/ionomycin-induced NF-kB reporter in 697 B cells, retest | shares compounds with 697 NFkB inh | 697 B-cell NF-kB luciferase, 16 h | inhibition, % at 4 µM | actives 35% (n = 2,000) | AID 449746; in the data active = inhibition mostly above about 28%, no sharp cut-off; inactive = mostly below about 22%
Mdm2-MdmX conf – confirmation of human Mdm2/MdmX interaction inhibitors; shares compounds with Mdm2 MdmX PPI; inhibition, % at 8 µM; actives 55% (n = 10,000); Mdm2-MdmX binding, luminescent assay; in the data active = inhibition above about 40%
FLuc counter – counter-screen for Mdm2/MdmX inhibitors: full-length luciferase | AID 504607 | SaOS-2 full-length luciferase counterscreen, luminescence | shares compounds with Mdm2 MdmX PPI | inhibition, % at 8 µM | actives 77% (n = 6,200);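 active = mean inhibition at 8 µM reaching about 37%, which flags the compound as non-specific, limit read from the data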;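 note: p53-null SaOS-2 cells with luciferase driven by a doxycycline-inducible promoter; compound on cells about two nights before reading with doxycycline added after day one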
Numbers without * were called inactive; i = inactive; . = not tested or not shown. Only some compounds are listed: those with a hit (about 4% of all), similar ones and a draw of the others.

SMILES	Mdm2 MdmX PPI	Jurkat NFkB inh	697 NFkB inh	Gli-Sufu antag	Beta apoptosis	Jurkat NFkB conf	Mdm2-MdmX conf	FLuc counter	others
CCOC(=O)[C@H]1[C@H]2COc3ccc(C)cc3[C@@H]2N2C(=O)c3cc(OC)c(OC)cc3NC(=O)[C@@]12C	13	-3	12	-1	-6	.	.	.
N#Cc1c(N2CCCC(O)C2)nc(N)c2c(N)nc3c(c12)CC(=O)N3C12CC3CC(CC(C3)C1)C2 (configuration not stated)	90*	85*	-28	-23	13	48	69*	44*
CCN(CC)c1ccc(/C=N/NC(=O)c2cccc(S(=O)(=O)Nc3ccccc3OC)c2)c(O)c1	77*	59*	-34	84*	91*	55*	79*	15
Cc1cccc(/C(N)=N/OC(=O)c2ccc(F)cc2)c1	-48	-125	-251	-95	-3	.	.	.	697 NFkB conf=-143
CC(OC(=O)c1ccc2c(c1)OCCO2)C(=O)c1ccccc1 (configuration not stated)	-167	-152	-191	-117	-6	-122	.	.
Cc1cc(N2CCCCC2)n2ncc(-c3ccc(Cl)cc3)c2n1	49	-189	-309	-11	1	-80	.	.	697 NFkB conf=-214
O=C(Nc1nc2ccccc2[nH]1)c1cc2ccccc2o1	-71	-196	-228	-75	29	-117	.	.
C[C@@H]1C=CC(=O)O[C@@H]1c1ccc(C(F)(F)F)cc1	76*	97*	60*	.	6	97*	69*	9	697 NFkB conf=-41
COc1ccc(C(=O)CC(=O)c2ccccc2)cc1	8	-114	-138	-31	3	.	.	.
C#CC(=O)N(c1cccc(OC)c1)C(C(=O)NC1CCCC1)c1cccs1 (configuration not stated)	97*	99*	103*	0	94*	94*	100*	52*	697 NFkB conf=100*
COc1ccccc1CNS(=O)(=O)c1ccc(-c2cnc(C3CC3)o2)cc1	54*	51*	-54	36	19	50*	55*	66*
O=C(Oc1ccc2ccccc2c1Br)N1CCCCCC1	59*	-308	i	-69	9	-103	42*	150*	697 NFkB conf=i
COC(=O)c1ccccc1NC1=C/C(=N\S(=O)(=O)c2cccs2)c2ccccc2C1=O	100*	52*	17	-17	96*	66*	79*	58*
Cc1c(NC(=O)COC(=O)CCc2c[nH]c3ccccc23)c(=O)n(-c2ccccc2)n1C	3	7	-34	-3	-5	.	.	.
COc1ccc(Nc2nc(-c3ccccc3)nc3ccccc23)cc1	34	5	1	12	.	.	.	.
O=C(N/N=C/c1ccc(Cl)cc1Cl)c1cccc(N2CCCC2=O)c1	4	14	7	12	6	.	.	.
Cn1ncc2c(O/N=C(\N)c3ccc(C(F)(F)F)cc3)ncnc21	98*	78*	-62	4	22	0	46*	24
COc1nc(-c2cccs2)cc(-c2ccc(C)cc2)c1C#N	52*	57*	-29	0	-1	19	55*	67*
COc1ccc(C(CC(=O)O)c2ccc3c(c2)OCO3)cc1 (configuration not stated)	23	-8	0	0	-1	.	.	.
CCOc1ccc(N=Nc2ccc(O)c3ncccc23)cc1	68*	89*	-117	-14	55	3	81*	23
CCNC(=O)C(=O)NCC(c1ccc2c(c1)OCO2)N1CCOCC1 (configuration not stated)	13	-5	13	.	-4	.	.	.
COC(=O)c1cn[nH]c1NC(=S)Nc1ccc(C)cc1Cl	52*	-205	-413	-49	7	-143	-12	.	697 NFkB conf=-233
COc1ccccc1NC(=O)Cn1nnc(C(=O)NCc2cccs2)c1N	56*	53*	-13	3	.	63*	64*	68*
